Assay results published in PubChem BioAssay (NCI).
This is part of a sample that, as a whole, favours compounds with a hit. Of some 83,000 tested, about 20% had one in any assay.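 How to read the values: 0–100, growth inhibition (40 = 60% inhibited); 0, no net growth; -100 to 0, cell death (-40 = 40% of starting cells died; -100 = all dead).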 A number with no mark means an inactive call. Calls of active or inactive are those of the source. How the source made its calls: active means growth percent below 10; inactive means the rest.

Assays:
Assay in all cases: NCI-60 one-dose screen, 48 h (100 = growth as untreated, 0 = no growth, -100 = all killed)
Conditions in all cases: 10 µM unless noted
SR leukemia = test system: SR leukemia
RPMI-8226 leukemia = test system: RPMI-8226 leukemia
OVCAR-8 ovarian = test system: OVCAR-8 ovarian
OVCAR-5 ovarian = test system: OVCAR-5 ovarian
OVCAR-4 ovarian = test system: OVCAR-4 ovarian
IGROV1 ovarian = test system: IGROV1 ovarian
OVCAR-3 ovarian = test system: OVCAR-3 ovarian
HS 578T breast = test system: HS 578T breast
NCI/ADR-RES ovarian = test system: NCI/ADR-RES ovarian
T-47D breast = test system: T-47D breast
BT-549 breast = test system: BT-549 breast
MDA-MB-435 melanoma = test system: MDA-MB-435 melanoma
SW-620 colon = test system: SW-620 colon
MCF7 breast = test system: MCF7 breast
HCT-116 colon = test system: HCT-116 colon
HCC-2998 colon = test system: HCC-2998 colon
KM12 colon = test system: KM12 colon
SK-OV-3 ovarian = test system: SK-OV-3 ovarian

Compound | growth (SR leukemia) | growth (RPMI-8226 leukemia) | growth (OVCAR-8 ovarian) | growth (OVCAR-5 ovarian) | growth (OVCAR-4 ovarian) | growth (IGROV1 ovarian) | growth (OVCAR-3 ovarian) | growth (HS 578T breast) | growth (NCI/ADR-RES ovarian) | growth (T-47D breast) | growth (BT-549 breast) | growth (MDA-MB-435 melanoma) | growth (SW-620 colon) | growth (MCF7 breast) | growth (HCT-116 colon) | growth (HCC-2998 colon) | growth (KM12 colon) | growth (SK-OV-3 ovarian)
O=C(O)C(Cc1ccccc1)N1C(=O)/C(=C/C(Cl)=C/c2ccc([N+](=O)[O-])cc2)SC1=S (stereo not drawn) | 5.32% (active) | -6.22% (active) | 12.1% | 137% | 7.24% (active) | 36.3% | 10.7% | 44.6% | 68.7% | 1.08% (active) | -28.1% (active) | -41.7% (active) | 5.12% (active) | 26.1% | -59.5% (active) | 3.58% (active) | 14.8% | –
CCCCOc1nc2c(C)cccc2cc1C1CNC(=O)c2ccccc2N1 (stereo not drawn) | 18.1% | 57.5% | 81.2% | 112% | 71.7% | – | 20% | 69.7% | 51.3% | 58.4% | 74.5% | 4.51% (active) | 42.3% | 15.8% | 45.9% | 101% | 56.4% | 69.2%
CCSc1nnc(NC(=O)COc2ccc(Cl)cc2C)s1 | 43.4% | 94.6% | 100% | 96.2% | 107% | -17.9% (active) | 94.8% | 101% | 106% | 96% | 110% | 84% | 102% | 91% | 103% | 131% | 109% | –
Cc1oc2nc[nH]c(=O)c2c1C(=O)/C=C/c1ccc(Cl)cc1 | -30.6% (active) | -14.1% (active) | 15.8% | 34.5% | 29.8% | 38.9% | 4.32% (active) | 60.5% | 10.4% | – | 20.2% | 6.74% (active) | 8.49% (active) | 15.4% | 13.7% | 83.1% | 13.6% | –
CSc1nc(-c2cc3ccccc3o2)cc(-c2ccc(Cl)cc2)c1C#N | 82.6% | 26.6% | 28.7% | 93.7% | -57.5% (active) | – | 37.7% | 76% | 64.3% | 24.7% | 115% | 111% | 71.1% | 14% | 58.8% | 85.6% | 40.4% | -21.3% (active)
CCCn1c(=S)sc2c(Cl)nc(C)nc21 | 123% | 99.1% | 105% | 109% | 85.5% | – | 88.6% | 36.8% | 106% | 104% | 42.9% | 104% | 102% | 46.7% | 104% | 111% | 104% | 90.5%
O=C1CCC/C=C\C[C@H]2C=CC(=O)/C2=C/C[C@H](C/C=C\CC(F)(F)F)O1 | 4.02% (active) | -4.51% (active) | 10.4% | -6.91% (active) | 20.6% | -25.8% (active) | -69.7% (active) | 23.2% | 8.83% (active) | 6.6% (active) | -18% (active) | -22.8% (active) | -15.7% (active) | 6.19% (active) | -51.4% (active) | -83.7% (active) | -71.3% (active) | –
COc1cc(-c2cc(/C=C3\CCCCC3=O)[nH]n2)cc(OC)c1OC | 49.2% | 86.4% | 102% | 103% | 95% | – | 104% | 99.4% | 103% | 90.1% | 99.7% | 102% | 101% | 92.5% | 89% | 106% | 94.4% | 128%
C=C1C(=O)O[C@H]2[C@H]1CC/C(COC(=O)NCCc1ccc(OC)cc1)=C\CC[C@@]1(C)O[C@@H]21 | -4.05% (active) | 17.5% | 2.7% (active) | 30.9% | 17.4% | – | -29.6% (active) | 46% | 78.9% | -5.43% (active) | 8.9% (active) | 21.5% | -65.6% (active) | 2.77% (active) | -58.4% (active) | 71.1% | 56.9% | 89.3%
COc1cccc(/C=C/c2c(C(=O)O)cccc2[N+](=O)[O-])c1OC | 103% | 107% | 110% | 103% | 113% | – | 102% | – | 109% | 91.2% | 107% | 101% | – | 95.8% | 97.9% | 104% | 96.8% | 88.2%
O=c1[nH]c2ccccc2cc1-c1nnc(Cc2ccccc2)o1 | 31.6% | 15.3% | 57.8% | 120% | 61.3% | 66% | 69.6% | 90.1% | 89.8% | 42.2% | 48.9% | 52.9% | – | 20.5% | 7.52% (active) | 78.9% | 77.8% | –
Cc1oc2ncnc(Nc3ccccc3)c2c1C(=O)NCCO | 52.2% | 94.8% | 113% | 93.2% | 103% | – | 102% | 90.5% | 102% | – | 90.1% | 102% | 95.1% | 98.6% | 99.3% | 103% | 95.2% | 100%
COC12CC(=O)C(C(C)=O)=C(O)C1(C)c1c(O)c(C)c(O)c(C(C)=O)c1O2 (stereo not drawn) | 69.9% | 44.5% | 58.7% | 99.7% | 85.9% | 68.9% | 59.2% | 75.4% | – | – | 78.7% | 87.3% | 80.2% | 80.9% | 80.6% | 65.9% | 49.6% | –
CN1CCN(CCCOc2ccc3nc(Nc4ccc(C(F)(F)F)c(Cl)c4)ccc3c2)CC1 | -6.45% (active) | -6.92% (active) | 31.3% | 22.4% | – | 13.7% | -11.8% (active) | 16.3% | 20.4% | 39.9% | 80.9% | -74.9% (active) | -70.4% (active) | -69.5% (active) | 0.975% (active) | -71.1% (active) | -14.3% (active) | 55.5%
COc1cc(CNC(=O)CSc2nc3ccccc3c(=O)n2Cc2cc(OC)c(OC)c(OC)c2)cc(OC)c1OC | 123% | 102% | 96.4% | 102% | 103% | 97.9% | – | – | 103% | – | 104% | 103% | 109% | 92.7% | 97.5% | – | 102% | –
COc1cc(OC)c(C(=O)/C=C/c2ccc(C#N)cc2)c(OC)c1 | 6.75% (active) | 4.28% (active) | 11.7% | 41.8% | – | 14% | 8.04% (active) | 32% | 24.1% | 18.5% | -7.5% (active) | 5.64% (active) | 9.15% (active) | 13.8% | 10.2% | 36.8% | 7.74% (active) | 17.2%
CCCCCC/C=C\CCCCCCCCOc1ccc(CCOP(=O)(O)OCC[N+](C)(C)C)cc1 | 50.7% | 23.8% | 80.9% | 90.3% | 86.1% | 42.6% | 74.8% | 89.5% | 100% | – | 91.2% | 100% | 93.2% | 79.2% | 50.2% | 89.2% | 59.3% | –
COc1ccc(NC(=O)/N=c2\oc3c(OC)cccc3cc2-c2cc3ccccc3[nH]2)cc1 | 107% | 173% | 49.1% | 88.3% | 69.8% | 50% | 64.4% | 7.84% (active) | 57.7% | – | 81.9% | 82.6% | 70.3% | 70.1% | 28.1% | 95.5% | 63.1% | –
